Compounds with a hit are over-represented: about 2.3% of the library has one in this group of screens.
TWEAK Fn14 block – TWEAK-Fn14 signaling inhibition | TWEAK-stimulated Fn14 reporter cells, luciferase luminescence, 8 h | inhibition, % at 10 µM | 2% of 360,000 active; in the data active = inhibition above about 50%
iPSC survival up – hiPSC single-cell survival enhancement; survival enhancement, % at 20 µM; 0.044% of 360,000 active; ATPlite luminescence; 100% = ROCK inhibitor wells, 0% = DMSO; AID 602274; in the data active = survival enhancement above about 18%;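 note: cells exposed to compounds for 16 hours before the ATP read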
HIF-2a inh – blocks HIF-2a reporter activity | 786-0 RCC cells HIF-2a reporter, luciferase luminescence, overnight | inhibition, % at 18.8 µM | 0.72% of 360,000 active | AID 624352;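 active = inhibition of the luminescence signal of 40% or more relative to plate controls, in a single-dose primary screen at 18.75 µM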
KKLEB tox – CF airway cell cytotoxicity counter-screen. KKLEB CF airway cells viability, ATPlite luminescence, overnight; active compounds read low; cells stimulated with P. aeruginosa culture filtrate. activity change (cytotoxicity), % at 5 µM. 0.36% of 360,000 active. AID 602141;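 active = corrected activity change at or below -50% at 5 µM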
LGR2 inh – blocks bursicon-induced cAMP signaling via Drosophila LGR2. HEK293 LGR2, CRE-luciferase, bursicon-stimulated, 4 h. inhibition, % at 9.99 µM. 0.35% of 380,000 active;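 active = drop in luminescence signal, shown as inhibition above about 50% in the replicate tests, limit read from the data, passing the limit was not always enough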;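 note: agonist challenge used bursicon conditioned medium at about half maximal strength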
CF NFkB inh – cystic fibrosis NF-kB activation inhibition | 0.86% of 360,000 active | inhibition, % at 5 µM | KKLEB NF-kB-GFP reporter, PAF-induced, GFP fluorescence overnight;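 active = at least 50% inhibition at 5 µM, scaled per plate between neutral and stimulator controls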;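 note: PAF is a Pseudomonas aeruginosa culture filtrate used as stimulus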
Large screens that a line does not name were inactive.

CCCOC(=O)c1cccc(Nc2nc(-c3cccnc3)nc3ccccc23)c1	TWEAK Fn14 block 57
COC(=O)c1ccc(-c2nc3cc(N)ccc3o2)cc1	none
O=c1oc2cc(O)c(Cl)cc2c2ccccc12	none
CC(C)(C)N1C(=O)c2ccc(C(=O)Nc3cc(C(=O)O)cc(C(=O)O)c3)cc2C1=O	TWEAK Fn14 block 99.4
C[C@H]1CN([C@@H](C)CO)S(=O)(=O)c2ccc(-c3cccc(F)c3)cc2O[C@H]1CN(C)C	none (no result: TWEAK Fn14 block, iPSC survival up, HIF-2a inh, KKLEB tox, CF NFkB inh)
Cc1ccccc1/C=N/NC(=O)CSc1nc2ccccc2o1	TWEAK Fn14 block 65.0
O=C(Nc1ccc(-c2nc3cc(Cl)ccc3o2)cc1)C1CCCO1 (configuration not stated)	TWEAK Fn14 block 50 (no result: LGR2 inh)
CCC(=NCCc1c(C)[nH]c2ccc(OC(F)(F)F)cc12)C1=C(O)CC(c2ccccc2)CC1=O (configuration not stated)	none
COC(=O)c1ccc(CCc2cc(O)ccc2O)cc1	TWEAK Fn14 block 87 (no result: LGR2 inh)
Cc1ccc(NC(=O)Cn2nnc(C(=O)Nc3ccc(F)c(Cl)c3)c2N)cc1	none
COC(=O)c1ccc(C(NC(=O)c2cccnc2)NC(=O)c2cccnc2)cc1	TWEAK Fn14 block 59.2
Cc1cccc(Oc2ccc(NC(=O)c3ccccc3C(=O)O)cc2)c1	none
CC(Nc1cccc2ccccc12)C(=O)N/N=C/c1ccccn1 (configuration not stated)	TWEAK Fn14 block 55 (no result: LGR2 inh)
O=C(CSc1nc2ccccc2s1)N/N=C/c1ccccc1C(=O)O	TWEAK Fn14 block 89.3
C[C@H]1CN([C@@H](C)CO)C(=O)c2cc(NS(=O)(=O)c3ccc(F)cc3)ccc2O[C@@H]1CN(C)C(=O)Nc1ccc2c(c1)OCO2	none (no result: TWEAK Fn14 block, iPSC survival up, HIF-2a inh, KKLEB tox, CF NFkB inh)
C[C@H](CO)N1C[C@H](C)[C@H](CN(C)C(=O)c2ccncc2)Oc2ncc(C#CC3CC3)cc2C1=O	none (no result: TWEAK Fn14 block, iPSC survival up, HIF-2a inh, KKLEB tox, CF NFkB inh)
CC[n+]1c(/C=C/N(C)c2ccccc2)n(-c2ccccc2)c2ccc(-c3nc4ccccc4s3)cc21	TWEAK Fn14 block 107, HIF-2a inh 91, KKLEB tox -95, CF NFkB inh 92 (no result: LGR2 inh)
Cc1ccc(C(=O)Sc2cccccc2=O)cc1	TWEAK Fn14 block 101.8
Cc1ccc(-c2cnc3c(c2)C(=O)N([C@H](C)CO)C[C@@H](C)[C@@H](CN(C)C(=O)c2cccnc2)O3)cc1	none (no result: TWEAK Fn14 block, iPSC survival up, HIF-2a inh, KKLEB tox, CF NFkB inh)
COc1cccc(NC(=O)C[C@@H]2CC[C@H]3[C@H](COc4ccc(NC(=O)C5CCOCC5)cc4C(=O)N3C)O2)c1	none (no result: TWEAK Fn14 block, iPSC survival up, HIF-2a inh, KKLEB tox, CF NFkB inh)
COc1cc2c(cc1NC(=O)C(C)Sc1ccc(NC(C)=O)cc1)oc1ccccc12 (configuration not stated)	TWEAK Fn14 block 66
CC(C)CC#Cc1ccc2c(c1)O[C@@H](CN(C)C(=O)C1CCCCC1)[C@@H](C)CN([C@H](C)CO)S2(=O)=O	none (no result: TWEAK Fn14 block, iPSC survival up, HIF-2a inh, KKLEB tox, CF NFkB inh)
COc1ccc(C2CC(c3c(O)cc(C)oc3=O)=NCCS2)c(OC)c1 (configuration not stated)	none (no result: LGR2 inh)
COCC(=O)N1CC2(C1)CN(C(=O)CN1CCOCC1)[C@@H](CO)c1c2c2ccc(OC)cc2n1C	none (no result: TWEAK Fn14 block, iPSC survival up, HIF-2a inh, KKLEB tox, CF NFkB inh)
NC(=S)N=Nc1c(O)n(Cc2ccc(Br)cc2)c2ccccc12	KKLEB tox -52
O=[N+]([O-])c1ccc(CN2CCN(c3nc4ccccc4s3)CC2)cc1	none
N#C/C(=C\c1ccc(Cl)cc1Cl)c1n[nH]c(Cn2cncn2)n1	TWEAK Fn14 block 65 (no result: LGR2 inh)
CC(=O)OCC(=O)C1(O)CCC2C3CCC4=CC(=O)C=CC4(C)C3(F)C(O)CC21C (configuration not stated)	CF NFkB inh 72.7
CN(CCOc1ccc(Cl)cc1)C(=O)c1cccc(S(=O)(=O)N2CCN(c3ccccc3)CC2)c1	TWEAK Fn14 block 50
O=C(O)/C=C/c1ccc([N+](=O)[O-])o1	none
CO[C@H]1CN(C)C(=O)c2ccc(NC(=O)c3ccc(F)cc3)cc2OC[C@H](C)N(C)C[C@@H]1C	none (no result: TWEAK Fn14 block, iPSC survival up, HIF-2a inh, KKLEB tox, CF NFkB inh)
OC(c1ccccc1)(c1ccccc1)C1CCN(CCCOc2ccc(F)cc2)CC1	none (no result: KKLEB tox, CF NFkB inh)
O=Nc1c2cc(-c3ccccc3)[nH]nc-2c2ccccc12	TWEAK Fn14 block 80.1, LGR2 inh inconclusive
COc1ccccc1NC(=O)COC(=O)c1cc2ccccc2cc1O	none
C=CCNc1ccc(N2C(=O)CCCC2=O)cc1[N+](=O)[O-]	TWEAK Fn14 block 74
CCOC(=O)N=Nc1c(O)n(CC(=O)OC)c2ccccc12	none
CCSc1nsc(NC(=O)Nc2cccc(F)c2)n1	TWEAK Fn14 block 55.4
COc1cc(CNCc2ccccc2Cl)ccc1OCC(=O)NC1CCCCC1	TWEAK Fn14 block 86
CCOC(=O)c1c(NC(=O)CSc2nc3ccccc3o2)sc(C(C)=O)c1C	TWEAK Fn14 block 68.6
COc1ccc(C(=O)CN2C(=O)c3ccccc3S2(=O)=O)cc1Br	TWEAK Fn14 block 62
CC(C)n1c(NCc2nc3ccccc3n2C)nc2ccccc21	none (no result: LGR2 inh)
O=C(c1cc(-c2ccc(Cl)cc2Cl)on1)N1CCOCC1	TWEAK Fn14 block 71, LGR2 inh inconclusive
C[C@]12CCC(=O)C=C1CC[C@@H]1[C@@H]2[C@@H](O)C[C@@]2(C)[C@H]1CC[C@]2(O)C(=O)CO	CF NFkB inh 73
Cc1ccccc1S(=O)(=O)Cc1ccc(C(=O)N2CC(C)CC(C)C2)o1 (configuration not stated)	none
CCc1nnc(NC(=O)CCc2ccc(C)o2)s1	none (no result: LGR2 inh)
C=C1CCC[C@]2(C)C[C@H]3OC(=O)C(CN4CC(C)OC(C)C4)[C@H]3C[C@@H]12 (some centres not stated)	none
Cc1ccc(C(=O)NS(=O)(=O)c2ccc(C)cc2)cc1	none
COc1ccc(-c2ccc([C@H]3[C@@H](CO)N4C(=O)CN(C(=O)C5CCCC5)C[C@H]34)cc2)cc1	none (no result: TWEAK Fn14 block, iPSC survival up, HIF-2a inh, KKLEB tox, CF NFkB inh)
COc1ccc(C2C3=C(Nc4ncnn42)c2ccccc2CCC3)cc1 (configuration not stated)	none (no result: LGR2 inh)
COc1ccc2cnn(CCOc3ccccc3)c(=O)c2c1OC	TWEAK Fn14 block 51 (no result: LGR2 inh)
Cc1ccc(-n2ncc3c(NNC(=O)c4ccco4)ncnc32)cc1Cl	TWEAK Fn14 block 50.3
O=C(C1CCCC1)N1CC2(C1)[C@@H](c1ccccc1)[C@@H](CO)N2C(=O)c1cccnc1	none (no result: TWEAK Fn14 block, iPSC survival up, HIF-2a inh, KKLEB tox, CF NFkB inh)
c1ccc(CSc2ncnc3sccc23)cc1	none
